Experimental data published in paper PMC12864922, “TDP-43 directly inhibits mRNA accumulation in neurites through modulation of mRNA stability”.
Whole data set: some 9,900 sequences, median “r (bound/input frequency ratio)” near 0.7, cut for the highest 2% near 6.5. Many of the other results were omitted from the sample, so the highest values are more common in it than they were.

B1: ENSMUSG00000043670.217|Diras1|25:29;58:70;94:99;102:106;111:115;225:229 (ssRNA)
RNA: GGGAGUUCUACAGUCCGACGAUCGCUUCGAUAUCCGCAUGCUAGGAUGGGGUGUUCUUGCACCACUUACACAUCUUAGUGAGACCACAGUGUAAGUGGCCCACACACACACACGGGGGGGGCACCUAGACAUUGUGCACACACUCAUACGCUCACACAUUUCAGGGGUGGGUGACACAGGCCUGUCUGAUGAGCACCAGGUCUGUUCCAGGCUGUGGCAAGCUGGCUCCUGGCUCAGAAGUGACAAAGCUGCAGUACAGAGGCCUCACACACAGGUCAUCACCUCACAGUGGCUACAGACCAGCUCUUGCGGUCGCACUAGUGUGGAAUUCUCGGGUGUCAAGG
B2: ENSMUSG00000042529.427|Kcnj12|1:9;32:37;194:198 (ssRNA)
RNA: GGGAGUUCUACAGUCCGACGAUCGCUUCGAUAUCCGCAUGCUACACACAUACUGAAUGUCAGUGGCUUGGGUGCACACACGAGAGAGAGAGAGAGAGAGAGAGAGAGAGAGAGAGAGAGAGAGAGAGAGAGCUGCACAGGAUGAAGCAGCUGCCCUGAGCCCAUCUGGUGCUGUGCACCUGGUCCUUGUCCAGCCGAGGGCCUGGGGGCAGAAGAACACACCAUAGGGAGGCCCUUCAUACGGUGUCUGCCCUAUGUGAGGUCAUAGAAUGUUAAAUCUAUUUUAAACGGUGAAACUGGAGAACUCUUGCGGUCGCACUAGUGUGGAAUUCUCGGGUGUCAAGG
B3: ENSMUSG00000042529.425|Kcnj12|11:21;44:49;206:210 (ssRNA)
RNA: GGGAGUUCUACAGUCCGACGAUCGCUUCGAUAUCCGCAUGCUAAGGUCCCAGGCACACACAUACUGAAUGUCAGUGGCUUGGGUGCACACACGAGAGAGAGAGAGAGAGAGAGAGAGAGAGAGAGAGAGAGAGAGAGAGAGAGCUGCACAGGAUGAAGCAGCUGCCCUGAGCCCAUCUGGUGCUGUGCACCUGGUCCUUGUCCAGCCGAGGGCCUGGGGGCAGAAGAACACACCAUAGGGAGGCCCUUCAUACGGUGUCUGCCCUAUGUGAGGUCAUAGAAUGUUAAAUCUAUUUUAAACGGUCUCUUGCGGUCGCACUAGUGUGGAAUUCUCGGGUGUCAAGG
B4: ENSMUSG00000042529.419|Kcnj12|1:17;22:27;31:35;47:57;80:85;242:246 (ssRNA)
RNA: GGGAGUUCUACAGUCCGACGAUCGCUUCGAUAUCCGCAUGCUACACACACACACACACACAACAACACACAGGCACACGAGGUCCCAGGCACACACAUACUGAAUGUCAGUGGCUUGGGUGCACACACGAGAGAGAGAGAGAGAGAGAGAGAGAGAGAGAGAGAGAGAGAGAGAGAGAGCUGCACAGGAUGAAGCAGCUGCCCUGAGCCCAUCUGGUGCUGUGCACCUGGUCCUUGUCCAGCCGAGGGCCUGGGGGCAGAAGAACACACCAUAGGGAGGCCCUUCAUACGGUGUCUGCCCUAUCUCUUGCGGUCGCACUAGUGUGGAAUUCUCGGGUGUCAAGG
B5: ENSMUSG00000042529.420|Kcnj12|1:11;16:21;25:29;41:51;74:79;236:240 (ssRNA)
RNA: GGGAGUUCUACAGUCCGACGAUCGCUUCGAUAUCCGCAUGCUACACACACACACAACAACACACAGGCACACGAGGUCCCAGGCACACACAUACUGAAUGUCAGUGGCUUGGGUGCACACACGAGAGAGAGAGAGAGAGAGAGAGAGAGAGAGAGAGAGAGAGAGAGAGAGAGCUGCACAGGAUGAAGCAGCUGCCCUGAGCCCAUCUGGUGCUGUGCACCUGGUCCUUGUCCAGCCGAGGGCCUGGGGGCAGAAGAACACACCAUAGGGAGGCCCUUCAUACGGUGUCUGCCCUAUGUGAGGCUCUUGCGGUCGCACUAGUGUGGAAUUCUCGGGUGUCAAGG
B6: ENSMUSG00000042529.424|Kcnj12|1:5;17:27;50:55;212:216 (ssRNA)
RNA: GGGAGUUCUACAGUCCGACGAUCGCUUCGAUAUCCGCAUGCUACACACGAGGUCCCAGGCACACACAUACUGAAUGUCAGUGGCUUGGGUGCACACACGAGAGAGAGAGAGAGAGAGAGAGAGAGAGAGAGAGAGAGAGAGAGAGAGAGCUGCACAGGAUGAAGCAGCUGCCCUGAGCCCAUCUGGUGCUGUGCACCUGGUCCUUGUCCAGCCGAGGGCCUGGGGGCAGAAGAACACACCAUAGGGAGGCCCUUCAUACGGUGUCUGCCCUAUGUGAGGUCAUAGAAUGUUAAAUCUAUUUUACUCUUGCGGUCGCACUAGUGUGGAAUUCUCGGGUGUCAAGG
B7: ENSMUSG00000042529.421|Kcnj12|1:5;10:15;19:23;35:45;68:73;230:234 (ssRNA)
RNA: GGGAGUUCUACAGUCCGACGAUCGCUUCGAUAUCCGCAUGCUACACACAACAACACACAGGCACACGAGGUCCCAGGCACACACAUACUGAAUGUCAGUGGCUUGGGUGCACACACGAGAGAGAGAGAGAGAGAGAGAGAGAGAGAGAGAGAGAGAGAGAGAGAGAGCUGCACAGGAUGAAGCAGCUGCCCUGAGCCCAUCUGGUGCUGUGCACCUGGUCCUUGUCCAGCCGAGGGCCUGGGGGCAGAAGAACACACCAUAGGGAGGCCCUUCAUACGGUGUCUGCCCUAUGUGAGGUCAUAGCUCUUGCGGUCGCACUAGUGUGGAAUUCUCGGGUGUCAAGG
B8: ENSMUSG00000042529.423|Kcnj12|7:11;23:33;56:61;218:222 (ssRNA)
RNA: GGGAGUUCUACAGUCCGACGAUCGCUUCGAUAUCCGCAUGCUAGUGAGGCACACGAGGUCCCAGGCACACACAUACUGAAUGUCAGUGGCUUGGGUGCACACACGAGAGAGAGAGAGAGAGAGAGAGAGAGAGAGAGAGAGAGAGAGAGAGAGAGCUGCACAGGAUGAAGCAGCUGCCCUGAGCCCAUCUGGUGCUGUGCACCUGGUCCUUGUCCAGCCGAGGGCCUGGGGGCAGAAGAACACACCAUAGGGAGGCCCUUCAUACGGUGUCUGCCCUAUGUGAGGUCAUAGAAUGUUAAAUCUCUCUUGCGGUCGCACUAGUGUGGAAUUCUCGGGUGUCAAGG
B9: ENSMUSG00000042529.426|Kcnj12|5:15;38:43;200:204 (ssRNA)
RNA: GGGAGUUCUACAGUCCGACGAUCGCUUCGAUAUCCGCAUGCUACAGGCACACACAUACUGAAUGUCAGUGGCUUGGGUGCACACACGAGAGAGAGAGAGAGAGAGAGAGAGAGAGAGAGAGAGAGAGAGAGAGAGAGCUGCACAGGAUGAAGCAGCUGCCCUGAGCCCAUCUGGUGCUGUGCACCUGGUCCUUGUCCAGCCGAGGGCCUGGGGGCAGAAGAACACACCAUAGGGAGGCCCUUCAUACGGUGUCUGCCCUAUGUGAGGUCAUAGAAUGUUAAAUCUAUUUUAAACGGUGAAACUCUCUUGCGGUCGCACUAGUGUGGAAUUCUCGGGUGUCAAGG
B10: ENSMUSG00000042529.422|Kcnj12|4:9;13:17;29:39;62:67;224:228 (ssRNA)
RNA: GGGAGUUCUACAGUCCGACGAUCGCUUCGAUAUCCGCAUGCUAACAACACACAGGCACACGAGGUCCCAGGCACACACAUACUGAAUGUCAGUGGCUUGGGUGCACACACGAGAGAGAGAGAGAGAGAGAGAGAGAGAGAGAGAGAGAGAGAGAGAGAGAGCUGCACAGGAUGAAGCAGCUGCCCUGAGCCCAUCUGGUGCUGUGCACCUGGUCCUUGUCCAGCCGAGGGCCUGGGGGCAGAAGAACACACCAUAGGGAGGCCCUUCAUACGGUGUCUGCCCUAUGUGAGGUCAUAGAAUGUUCUCUUGCGGUCGCACUAGUGUGGAAUUCUCGGGUGUCAAGG

Biological target: TDP-43 (Homo sapiens, UniProt Q13148 1-414)
Assay: RNA Bind-n-Seq with designed 260-mer pool; 25 mM Tris-HCl, 150 mM KCl, 3 mM MgCl2, BSA (printed 500 mg/mL), 20 units/mL SUPERase IN; pH not stated; 500 nM RNA pool, 1 h, 4 C; TDP-43 5, 50, 500 nM; high values mean tight binding
Conditions: protein: recombinant; tags: SBP (GST cleaved off with PreScission; pGEX-GST-SBP)
In short: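 Duplicate measurements used two independent batches of recombinant SBP-tagged TDP-43, which was captured on streptavidin beads at 5, 50 or 500 nM. The beads were incubated with 500 nM of an in vitro-transcribed 260-nt 3′ UTR oligo pool for 1 h at 4 °C in 25 mM Tris-HCl, 150 mM KCl, 3 mM MgCl2, BSA and SUPERase IN. After washing, biotin elution, reverse transcription, PCR amplification and sequencing, binding was expressed as R: each oligo's normalized read abundance in the bound sample over its abundance in input.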

TDP-43, sequence (Q13148 whole entry): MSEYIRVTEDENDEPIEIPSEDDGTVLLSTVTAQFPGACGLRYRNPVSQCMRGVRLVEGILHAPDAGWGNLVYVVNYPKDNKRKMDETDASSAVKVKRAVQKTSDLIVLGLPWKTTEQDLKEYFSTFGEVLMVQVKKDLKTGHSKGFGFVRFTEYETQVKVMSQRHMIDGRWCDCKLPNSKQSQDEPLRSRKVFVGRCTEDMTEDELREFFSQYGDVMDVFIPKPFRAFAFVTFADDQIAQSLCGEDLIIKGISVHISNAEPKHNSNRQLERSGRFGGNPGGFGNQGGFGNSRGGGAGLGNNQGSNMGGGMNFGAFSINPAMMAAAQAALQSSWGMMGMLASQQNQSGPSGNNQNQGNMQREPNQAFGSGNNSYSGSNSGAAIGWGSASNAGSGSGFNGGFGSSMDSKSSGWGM

Binder	binding signal
B1	0.883 R (bound/input frequency ratio)
B2	5.49 R (bound/input frequency ratio)
B3	6.2 R (bound/input frequency ratio)
B4	6.45 R (bound/input frequency ratio)
B5	4.97 R (bound/input frequency ratio)
B6	6.55 R (bound/input frequency ratio)
B7	7.21 R (bound/input frequency ratio)
B8	7.58 R (bound/input frequency ratio)
B9	5.67 R (bound/input frequency ratio)
B10	6.32 R (bound/input frequency ratio)
